DT40 TDP1 CPT: DT40-hTDP1 cell growth loss with CPT; Potency, µM (titrated, usually from 46.2 µM), most hits filed as inhibitors; chicken DT40 Tdp1-/-;hTDP1 cells + 20 nM CPT, ATP luminescence, 48 h; AID 686979; hit rate 12% among 420,000; note: nearly all actives have a fitted effect of over 55% in size
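Cell growth measured by CellTiter-Glo luminescence after a minimum 48 h, 37 C compound exposure with 20 nM CPT in Tdp1-knockout DT40 cells stably expressing hTDP1, seeded 400/well; qHTS titration format.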
TDP1 cell noCPT: qHTS for Inhibitors of human tyrosyl-DNA phosphodiesterase 1 (TDP1): qHTS in cells in absence of CPT; DT40 Tdp1-/- hTDP1 cells, no CPT, ATP luminescence, 48 h; hit rate 15% among 420,000; Potency, µM (doses to about 46.2 µM), hits mostly inhibitors; note: nearly all actives have a fitted effect of over 55% in size
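No-CPT arm: Tdp1-/-;hTDP1 DT40 cells (400/well) plus compounds, incubated ≥48 hr at 37 °C. Readout CellTiter-Glo luminescence.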
HT1080-NT tox: kills 2HG-producing HT-1080-NT fibrosarcoma cells; HT-1080-NT fibrosarcoma viability, CellTiter-Glo ATP luminescence, 48 h; Potency, µM (doses to about 46.1 µM), hits mostly cytotoxic; hit rate 1.6% among 360,000;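 note: NT is the 2HG producing partner of a matched IDH1 knockdown line; nearly all actives have a fitted effect of over 55% in size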
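Toxicity toward the 2HG-producing NT line was scored as %Activity, normalised to DMSO and no-cell wells, from CellTiter-Glo luminescence after 48 hours' treatment.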
ELG1 repair inh: inhibitors of ELG1-dependent DNA repair in HEK293T cells; hit rate 2.3% among 330,000; HEK293T ELG1-luciferase reporter, luminescence, 16 h; DNA damage induced by 5-fluorouridine; AID 504467; Potency, µM (doses to about 46.1 µM), usual class: inhibitors; note: nearly all actives have a fitted effect of over 55% in size
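HEK293T cells expressing luciferase-tagged ELG1 (2,000/well) received 5-Fluorouridine plus compound or DMSO for 16 hr at 37 °C. Luciferase was read by ONE-Glo luminescence after 30 min at room temperature.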
IL-1B inflam inh: blocks inflammasome-driven IL-1 beta release; THP-1 LPS/ATP IL-1B secretion, AlphaLISA, 16 h; stronger effect = lower value; activity change, % at 57.5 µM; hit rate 4.7% among 360,000; in the data active = activity change below about -50%; inconclusive = mostly about -30% to -49%
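THP-1 cells pretreated 1 hr with compounds (up to 57.5 uM final), then stimulated with LPS (250 ng/mL final) plus ATP (1.25 mM final); secreted IL-1B measured by AlphaLISA after 16 hr, decreased signal indicating inhibition.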
HT1080 IDH1KD tx: kills HT-1080 cells with IDH1 knockdown | AID 686971 | Potency, µM (series often up to 46.1 µM), actives largely listed as cytotoxic | HT-1080 IDH1 knockdown viability, ATP luminescence, 48 h | hit rate 2% among 360,000
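After a 2 h attachment period, IDH1KD HT-1080 cells took pin-transferred compound for 48 h at 37 °C; ATP-based luminescence after 10 min room-temperature reagent incubation reported viability.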
Each line names hits and unclear results; the compound was inactive in the other large screens. An excerpt weighted towards active compounds, which were near 19% of everything screened. Unless noted, calls come from the whole dose curve; as a rule, active = well fitted curve in the direction sought with a large enough effect; inconclusive = small, poorly fitted or top-dose-only effect, or another doubt; inactive = no such curve, though single readings can be large; an effect the other way counts as inactive or inconclusive.

CCCC(=O)Nc1c(-c2cccc(OC)c2)c(=O)c2ccccc2n1C	DT40 TDP1 CPT inconclusive
CCOC(=O)/C(O)=C/c1ncc(C(F)(F)F)cc1Cl	DT40 TDP1 CPT 23.1µM, TDP1 cell noCPT inconclusive
CN=c1scc(-c2ccccc2F)n1/N=C/c1ccc[nH]1	TDP1 cell noCPT inconclusive, HT1080-NT tox inconclusive, ELG1 repair inh inconclusive, IL-1B inflam inh inconclusive, HT1080 IDH1KD tx inconclusive
Clc1ccc2oc(SCc3cccnc3)nc2c1	ELG1 repair inh inconclusive
Cc1cc(C)c(OCC(=O)N(Cc2ccccc2)C2CCS(=O)(=O)C2)c(C)c1 (stereo unspecified)	none
NC(COCc1ccccc1)c1csc(Nc2cc(NCCCO)ncn2)n1 (stereo unspecified)	DT40 TDP1 CPT inconclusive, TDP1 cell noCPT inconclusive (no result: ELG1 repair inh)
O=C(NC(Nc1cc(C(F)(F)F)ccc1Cl)C(=O)c1ccccc1)c1ccccc1 (stereo unspecified)	DT40 TDP1 CPT inconclusive, TDP1 cell noCPT 20.6µM
COc1ccc(CNC(=S)Nc2ccccc2)cc1	none
O=C(c1ccc(-n2cccn2)cc1)N1CCc2c([nH]c3ccccc23)C1c1ccccn1 (stereo unspecified)	DT40 TDP1 CPT inconclusive, TDP1 cell noCPT inconclusive, ELG1 repair inh inconclusive
Cc1cc2cc(C(=O)N3CCc4c([nH]c5ccccc45)C3c3ccccn3)ccc2o1 (stereo unspecified)	DT40 TDP1 CPT inconclusive, TDP1 cell noCPT 18µM, ELG1 repair inh inconclusive, HT1080 IDH1KD tx inconclusive
Cc1csc(=O)n1CC(=O)OCC(=O)Nc1ccc(Cl)cc1F	none
C[C@H]1CN([C@@H](C)CO)C(=O)CCCn2nncc2CO[C@H]1CN(C)S(=O)(=O)c1ccc(Oc2ccccc2)cc1	DT40 TDP1 CPT 18µM, TDP1 cell noCPT 12µM (no result: ELG1 repair inh)
CCOC(=O)C1(CCOc2ccccc2)CCN(Cc2cccc(F)c2)CC1	DT40 TDP1 CPT 16µM, TDP1 cell noCPT 5.8µM, IL-1B inflam inh inconclusive
CS(=O)(=O)c1cccc(S(=O)(=O)N2CCCCCC2)c1	none
COc1cc(NC(=O)CN(c2cc(C)cc(C)c2)S(=O)(=O)c2c(C)noc2C)cc(OC)c1	DT40 TDP1 CPT 18µM, TDP1 cell noCPT inconclusive
COc1cccc(N2CCN(C(=O)C3CCCN(c4ncnc5c4nc4n5CCCCC4)C3)CC2)c1 (stereo unspecified)	DT40 TDP1 CPT 16µM, TDP1 cell noCPT inconclusive, ELG1 repair inh 3.3µM
Cc1cc(=O)n2c(C(=O)Nc3ccc(Br)cc3)c(C(=O)Nc3ccccc3)sc2n1	none (no result: HT1080-NT tox, ELG1 repair inh, IL-1B inflam inh, HT1080 IDH1KD tx)
COc1cc(Cn2c(=O)sc3ccccc32)ccc1OC(C)C	DT40 TDP1 CPT inconclusive, TDP1 cell noCPT 21µM (no result: HT1080-NT tox, ELG1 repair inh, IL-1B inflam inh, HT1080 IDH1KD tx)
CC(C)C(=O)NC(Nc1cc(C(F)(F)F)ccc1Cl)C(Cl)(Cl)Cl (stereo unspecified)	DT40 TDP1 CPT inconclusive, TDP1 cell noCPT 25.9µM
COC(=O)c1c(OCc2cccnc2)cc(=O)n2c1CCN(C(=O)c1cccc(N(C)C)c1)CC2	none (no result: HT1080-NT tox, ELG1 repair inh, IL-1B inflam inh, HT1080 IDH1KD tx)
COc1ccc(CNc2ncnc3c2c(-c2ccccc2)cn3-c2ccc(C)c(Cl)c2)cc1	none (no result: HT1080-NT tox, ELG1 repair inh, IL-1B inflam inh, HT1080 IDH1KD tx)
CN(C)S(=O)(=O)c1ccc(NC(=O)/C=C/c2ccccc2Cl)cc1	DT40 TDP1 CPT inconclusive, TDP1 cell noCPT 23µM
COc1ccc2c(c1)sc1ncc(C(=O)NCc3cccc(Cl)c3)c(=O)n12	none (no result: HT1080-NT tox, ELG1 repair inh, IL-1B inflam inh, HT1080 IDH1KD tx)
CCNC(=S)NNC(=O)c1ccccn1	DT40 TDP1 CPT 21µM, TDP1 cell noCPT inconclusive
CCCC/C=C/C(NC(=O)c1ccc(C(=O)OC)cc1)c1ccccc1 (stereo unspecified)	DT40 TDP1 CPT inconclusive, TDP1 cell noCPT inconclusive (no result: ELG1 repair inh)
O=C(COC(=O)C1CC(O)CN1S(=O)(=O)c1ccccc1[N+](=O)[O-])c1ccc[nH]1 (stereo unspecified)	none
CN(c1ccccc1)S(=O)(=O)c1cccc(NC(=O)CN2CCc3ccccc3C2)c1	TDP1 cell noCPT inconclusive, ELG1 repair inh inconclusive
CCn1cc(C(C)NC(=O)COc2ccc(Cl)cc2C)c(C)n1 (stereo unspecified)	DT40 TDP1 CPT inconclusive, TDP1 cell noCPT 21µM, ELG1 repair inh inconclusive, HT1080 IDH1KD tx inconclusive
CCc1nc2c(OCc3ccc(C#N)cc3)cccn2c1N(C)C(=O)c1ccc(C)cc1	DT40 TDP1 CPT 18µM, TDP1 cell noCPT 18µM (no result: ELG1 repair inh)
CCNC(=S)NNC(=O)c1ccccc1Cl	none
COc1ccc(CCNC(=O)c2ccc(-c3ccc([N+](=O)[O-])cc3)o2)cc1OC	DT40 TDP1 CPT 18.4µM, TDP1 cell noCPT inconclusive, ELG1 repair inh inconclusive, IL-1B inflam inh inconclusive
CCCOc1ccc(N2C(=O)CC(N(CCOC34CC5CC(CC(C5)C3)C4)C(C)=O)C2=O)cc1 (stereo unspecified)	ELG1 repair inh inconclusive

Compound activity deposited in PubChem by National Center for Advancing Translational Sciences (NCATS).
